Sampled rows, rich in hits. Any-hit rate of the full collection: about 2.4%.
D2 PAM-1: positive allosteric modulators of human D2 dopamine receptor. DiscoveRx D2 beta-arrestin cells, luminescence, 90 min; 100% = 57 uM dopamine signal. 360,000 compounds, 0.23% hits. P14416. potentiation, % (concentration not given with the values); in the data active means potentiation above about 50%
Target sequence (P14416 whole entry, looked up): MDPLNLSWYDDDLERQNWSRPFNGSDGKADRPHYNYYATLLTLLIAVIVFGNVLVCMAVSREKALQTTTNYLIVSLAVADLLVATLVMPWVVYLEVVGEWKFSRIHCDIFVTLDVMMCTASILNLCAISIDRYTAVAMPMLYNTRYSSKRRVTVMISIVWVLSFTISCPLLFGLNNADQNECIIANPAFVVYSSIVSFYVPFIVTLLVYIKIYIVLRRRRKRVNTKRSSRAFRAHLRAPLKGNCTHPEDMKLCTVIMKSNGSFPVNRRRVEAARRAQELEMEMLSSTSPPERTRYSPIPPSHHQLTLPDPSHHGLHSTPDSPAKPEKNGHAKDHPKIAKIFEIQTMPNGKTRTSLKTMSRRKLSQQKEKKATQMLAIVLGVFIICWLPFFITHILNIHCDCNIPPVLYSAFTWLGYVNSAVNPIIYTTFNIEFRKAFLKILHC
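D2 cells co-treated with compound plus 50 nM dopamine (EC20) for 90 min at 37 deg C to detect potentiation. Beta-arrestin recruitment was read as enzyme-fragment luminescence after 1 h at ambient temperature. Full response was set by 57 uM dopamine.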
D2 ag-1: human D2 receptor agonism in beta-arrestin assay. AID 624465. P14416. DiscoveRx PathHunter D2 beta-arrestin, luminescence, 90 min; 100% = 57 uM dopamine signal. 360,000 compounds, 0.084% hits. activation, % (no concentration beside the values); in the data active means activation above about 40%
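Agonist mode: compounds alone added to overnight-plated D2 PathHunter cells for 90 min at 37 C, with 57 uM final dopamine (EC100) defining full response. Beta-arrestin recruitment detected by chemiluminescent reagent, read after 1 h at ambient temperature.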
D2 ag-2: D2 dopamine receptor (human) agonism. HEK293 T-REx D2 cells, calcium flux agonist mode. activation, % at 2 µM. AID 485358. 340,000 compounds, 0.53% hits. P14416;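 active means activation over 3 SD above normal in the single-dose calcium agonist read, cut at about 30% in these data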; further: 0% is about no effect
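Tetracycline-induced HEK293 T-REx cells with force-coupled D2 receptor, plated overnight at 30 C, loaded with no-wash calcium dye. After a 10 s baseline, compound was pin-added and calcium flux read kinetically for 180 s; calcium rises flagged agonists.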
D2 PAM-2: positively modulates the human D2 dopamine receptor allosterically. HEK293 T-REx D2, calcium flux, EC20 dopamine potentiation. 340,000 compounds, 0.34% hits. P14416. potentiation, % at 10 µM;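 active means potentiation over 3 SD above the plate norm, cut at about 30% in these data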; further: 0% is about no effect
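Calcium flux readout, no-wash dye, 1 read/s. Inducible HEK293 Trex D2 line, overnight 30 C. Compound alone 180 s (agonist flags), then EC20 dopamine, another 180 s to score potentiation.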
D2 antagonist: antagonists of human D2 dopamine receptor | AID 485344 | 340,000 compounds, 2% hits | inhibition, % at 10 µM | P14416 | HEK293 TREx D2 cells, calcium flux, dopamine EC80; in the data active means inhibition above about 30%; inactive means below that, where a call was filed; further: 0% is about no effect
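In this primary screen, negative modulation is detected by tracking calcium flux after an EC80 dopamine challenge in inducible HEK293 T-REx D2 cells preexposed to test compound for 180 s.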
The depositor's hits bear a star.

Screening CCc1ccc(N2C(=O)N(CC(=O)C(C)(C)C)c3ccccc3S2(=O)=O)cc1 returned D2 ag-2 0 and D2 PAM-2 3.
COc1ccc(N2CCN(c3ccc4nnc(CCC(=O)Nc5ccc(C)cc5)n4n3)CC2)cc1 was read as D2 PAM-1 -8, D2 ag-1 -5, D2 ag-2 0, D2 PAM-2 8 and D2 antagonist 34*.
Screening Cc1ccc(CCNC(=O)c2cc3cc(S(=O)(=O)N4CCCCC4)ccc3n2C)cc1 returned D2 ag-2 1 and D2 PAM-2 -2.
`Cc1ccc2nc(SCC(=O)Nc3ccc(C)c(Cl)c3)nc(=O)n2c1` gave D2 PAM-1 -8, D2 ag-1 0, D2 ag-2 -1, D2 PAM-2 11 and D2 antagonist 35*.
`COCCCNC(=O)c1c(NC(=O)Cc2coc3cc(C)ccc23)sc2c1CCCC2` gave D2 ag-2 -1 and D2 PAM-2 2.
Screening Cc1ccc(C)c(N2CCN(C(=O)Cn3c(-c4cccs4)cc4ccccc43)CC2)c1 returned D2 ag-2 0 and D2 PAM-2 1.
S=C(Nc1ccc(Oc2ccccc2)cc1)N(CCCN1CCOCC1)Cc1ccccn1 was read as D2 PAM-1 -5, D2 ag-1 -3, D2 ag-2 3, D2 PAM-2 -27 and D2 antagonist -20.
Cc1cc(C)cc(-n2c(SCC(=O)Nc3ccccc3)nc3c(oc4ccccc43)c2=O)c1 was read as D2 ag-2 1 and D2 PAM-2 5.
COc1ccc(NC(=O)CCS(=O)(=O)c2nc(-c3ccc4c(c3)OCO4)cc(C(F)(F)F)n2)cc1 was read as D2 ag-2 1 and D2 PAM-2 6.
For Cc1ccc(-c2nc3ncccn3c2Nc2ccc3c(c2)OCO3)o1 the results were D2 PAM-1 63*, D2 ag-1 11, D2 ag-2 0, D2 PAM-2 12 and D2 antagonist -4.
For CCC1CCCCN1CCCNC(=O)c1[nH]c2ccccc2c1Sc1ccc(Cl)cc1 (configuration not stated) the results were D2 ag-2 -1 and D2 PAM-2 -9.
For COc1cccc(CNC(=O)c2ccc(CS(=O)Cc3ccc(Cl)cc3)o2)c1 (configuration not stated) the results were D2 PAM-2 -4.
`COc1ccc(Cl)c2c1[nH]c1nc(SCc3ccccn3)nnc12` gave D2 PAM-1 -17, D2 ag-1 1, D2 ag-2 -1, D2 PAM-2 -10 and D2 antagonist 43*.
Screening COC(=O)C1Sc2[nH]c(=O)sc2C2c3ccccc3OC(=O)C12 (configuration not stated) returned D2 PAM-1 -9, D2 ag-1 2, D2 ag-2 0, D2 PAM-2 23 and D2 antagonist -5.
For CC(=O)N1CCN(C(c2ccccc2)c2ccccc2)CC1 the results were D2 PAM-1 -6 and D2 ag-1 -3.
Screening COc1ccc(NC(=O)CSCC(=O)N(C)Cc2ccc3c(c2)OCCO3)cc1 returned D2 PAM-1 11, D2 ag-1 2, D2 ag-2 0, D2 PAM-2 -10 and D2 antagonist 35*.
CCCCn1c(N)c(N(CCOC)C(=O)COc2ccc(C(C)=O)cc2)c(=O)[nH]c1=O was read as D2 PAM-1 -9, D2 ag-1 -2, D2 ag-2 0, D2 PAM-2 5 and D2 antagonist 2.
`COc1cccc(Nc2nc(=O)[nH]nc2C)c1` gave D2 PAM-1 -3, D2 ag-1 -2, D2 ag-2 -1 and D2 antagonist 34*.
O=C(NC1CCCCC1)c1cc(-c2ccccc2Cl)on1 was read as D2 PAM-1 -7, D2 ag-1 -4, D2 ag-2 0, D2 PAM-2 0 and D2 antagonist 2.
For CC1=C(/C=C/C(C)=C/C=C/C(C)=C\C(=O)O)C(C)(C)CCC1 the results were D2 PAM-1 -5 and D2 ag-1 -1.
Screening Fc1ccc(N2CCN(C3CCC(c4ccccc4)CC3)CC2)cc1 (configuration not stated) returned D2 PAM-1 0, D2 ag-1 -4, D2 ag-2 12, D2 PAM-2 -18 and D2 antagonist 53*.
CC1(C)CC(=O)/C(=C(\O)CCCN2C(=O)c3ccccc3C2=O)C(=NCC(=O)O)C1 was read as D2 PAM-1 -3, D2 ag-1 1, D2 ag-2 1, D2 PAM-2 15 and D2 antagonist -9.
Screening CCNC(=O)c1ccccc1SCc1ccccc1 returned D2 PAM-1 0, D2 ag-1 3, D2 ag-2 -1, D2 PAM-2 10 and D2 antagonist 14.
Screening COC(=O)c1cc(CNC(=O)c2ccc(S(=O)(=O)N(C)c3ccccc3)cc2)ccc1OC returned D2 PAM-1 -11, D2 ag-1 -1, D2 ag-2 0, D2 PAM-2 -25 and D2 antagonist 74*.
O=C(Cc1cnn(-c2ccccc2)c1)c1ccc(O)c(O)c1O was read as D2 PAM-1 110*, D2 ag-1 inconclusive, D2 ag-2 0, D2 PAM-2 7 and D2 antagonist -2.
Screening CC1=CC(C)(C)Nc2ccc(OC(=O)CN3C(=O)c4ccccc4C3=O)cc21 returned D2 PAM-1 113*, D2 ag-1 15, D2 ag-2 -2, D2 PAM-2 5 and D2 antagonist 1.
Screening CCc1nc(N2CCC3(CC2)OCCO3)c2nnn(Cc3ccccc3Cl)c2n1 returned D2 PAM-1 -3, D2 ag-1 0, D2 ag-2 0, D2 PAM-2 34* and D2 antagonist -9.
Cc1cc(C)c2sc(NNC(=O)C3COc4ccccc4O3)nc2c1 (configuration not stated) was read as D2 PAM-1 -6, D2 ag-1 -4, D2 ag-2 -1, D2 PAM-2 -3 and D2 antagonist 33*.
Cc1ccn2c(NC3CCCCC3)c(C(C)C)nc2c1 was read as D2 PAM-1 -3, D2 ag-1 0, D2 ag-2 0, D2 PAM-2 6 and D2 antagonist 1.
`CN(C)c1ccc(/C=C/C(=O)c2cccnc2)cc1` gave D2 PAM-1 -7, D2 ag-1 0, D2 ag-2 59*, D2 PAM-2 -9 and D2 antagonist -12.
